Hits are enriched below; roughly 3.1% of the tested compounds scored in any of these assays.
Mot1-301 SUMO – blocks SUMOylation pathway, rescuing yeast Mot1-301 growth. S. cerevisiae Mot1-301 growth rescue, ATP luminescence, 38.5C; percent above DMSO median, 100 means doubled. actives 1% (n = 320,000). growth rescue, % at 18.8 µM;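 active = every valid replicate shows activation above 250% relative to neutral control wells; inactive = the rest, any valid replicate at or below 250%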
ATG4B inhibitor – ATG4B (human) cysteine protease inhibition; AID 504462; actives 0.51% (n = 340,000); Q9Y4P1; ATG4B cleavage of LC3-PLA2, NBD-HPC fluorescence, 1 h; inhibition, % at 8.33 µM; in the data active = inhibition above about 40%
NadD block – NadD (S. aureus) enzyme inhibition; purified NadD enzyme, colorimetric absorbance read-out; inhibition, % at 20 µM; actives 0.78% (n = 360,000); AID 602399; in the data active = inhibition above about 26%
FAS TE block – FAS thioesterase (human) inhibition | P49327 | recombinant FAS-TE, OMFH fluorogenic substrate, fluorescence endpoint | inhibition, % at 15 µM | actives 0.67% (n = 360,000) | AID 602261;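 active = compounds whose normalised, plate-corrected inhibition of enzyme fluorescence in the single-dose primary screen is 50% or more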
Calb FLC – C. albicans growth modulation with fluconazole; C. albicans CaCi-2 (fluconazole-resistant clinical isolate) + fluconazole, Alamar Blue growth, 48 h; growth inhibition, % (test concentration not listed); actives 0.57% (n = 300,000);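 active = growth inhibition above about 58% in most replicates, limit read from the data, passing the limit was not always enough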;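 note: all wells also contain fluconazole at 8 µg/ml as a sub-toxic cotreatment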
Large screens that a line does not name were inactive.

CC(C)COCc1ccc(O)c2ncccc12	Calb FLC 98
COc1ccc(OC)c(NC(=O)c2c3c(nc4ccccc24)CCC3)c1	Calb FLC 66
c1cc2c3c(cccc3c1)NC1(CCCCC1)N2	NadD block 36
CCCCOC(=O)C1=C(C)N(C)C(=O)NC1c1cc2c(cc1Br)OCO2 (configuration not stated)	none (no result: Mot1-301 SUMO, ATG4B inhibitor, Calb FLC)
O=C(Nc1cc(S(=O)(=O)N2CCOCC2)ccc1Cl)C(=O)c1c(-c2ccccc2)cc2ccccn12	FAS TE block 76
O=C(CCC(=O)NNC(=O)c1ccc([N+](=O)[O-])cc1)NCc1ccccc1	none
N#Cc1cccc2cnccc12	Mot1-301 SUMO 329.1
CCC(=O)Oc1ccc(C(=O)Nc2cccc(C(=O)NCC(C)C)c2)cc1	Mot1-301 SUMO active
CCOC(=O)c1c(NC(=O)C(=O)N/N=C/c2ccc(O)c(OC)c2)sc2c1CCCCC2	NadD block 31.9
O=C(CSC1=NC(=O)C(Cc2ccccc2)C(=O)N1)Nc1ncc(Br)cc1Br (configuration not stated)	Mot1-301 SUMO 327
O=C(Nc1ccccc1)OCN1C(=O)c2ccccc2C1=O	Calb FLC 69
COCCCNC(=O)CC1C[C@H](C(=O)N2CCOCC2)[C@@]2(C)c3[nH]c4ccc(OC)cc4c3CCN2C1=O (some centres not stated)	none (no result: Mot1-301 SUMO, ATG4B inhibitor, Calb FLC)
CC(=O)c1ccc(S(=O)(=O)NCc2ccc(C(=O)NCC(c3ccccc3)N(C)C)cc2)cc1 (configuration not stated)	none
COc1cccc2sc(=NC(=O)CS(=O)(=O)c3ccc(Cl)cc3)n(C)c12	Calb FLC 99.1
Cc1nnc(NC(=O)c2c(-c3ccccc3Cl)noc2C)s1	Calb FLC 83
CC1CCN(Cc2c(C(=O)N/N=C/c3cc(Cl)ccc3O)nnn2-c2nonc2N)CC1	NadD block 30, Calb FLC inconclusive
C[C@@H]1CCCCO[C@H](CN(C)C(=O)CCC(F)(F)F)[C@@H](C)CN([C@H](C)CO)C(=O)c2cc(NC(=O)c3ccncc3)ccc2O1	none (no result: Mot1-301 SUMO, ATG4B inhibitor, Calb FLC)
O=C(O)/C=C/C(=O)N1CCN(C(c2ccccc2)c2ccccc2)CC1	none
O=C(c1ccccn1)N1CCCC(N2CCN(c3cccc(C(F)(F)F)c3)CC2)C1 (configuration not stated)	none
COc1ccc(CNC(=O)COC(=O)C2CCC(C(C)(C)C)CC2)cc1 (configuration not stated)	none
C=C(CC[C@@H](O)C(C)(C)O)[C@H]1CC[C@]2(C)[C@@H]1CCC1[C@@]3(C)CC[C@H](O)C(C)(C)C3CC[C@]12C (some centres not stated)	none (no result: Calb FLC)
NNC(=O)c1cc(-c2cccs2)nc2ccccc12	Calb FLC 104
COc1ccc(CC(=O)Nc2cc(S(=O)(=O)N3CCCC3)ccc2Cl)c(OC)c1	none (no result: Calb FLC)
CC(=O)Nc1cc(-c2ccc(F)cc2)cn2c(-c3ccc(S(C)(=O)=O)cc3)cnc12	none (no result: Mot1-301 SUMO, ATG4B inhibitor, Calb FLC)
Cc1ccc(NC(=O)C2CCN(S(=O)(=O)c3cc([N+](=O)[O-])ccc3Cl)CC2)nc1	none (no result: Calb FLC)
C=CCNC(=S)Nc1sc2c(c1C(=O)OCC)CC(C)(CC)OC2 (configuration not stated)	Calb FLC 97.9
O=C(/C=C/c1ccc(F)cc1)N1CCN(c2ccccn2)CC1	Calb FLC 87.2
CC1CCN(Cc2c(C(=O)N/N=C/c3cc(Br)ccc3O)nnn2-c2nonc2N)CC1	NadD block 33, Calb FLC 82
COc1ccc(NC(=O)c2cccc(S(=O)(=O)NCc3ccco3)c2)c(OC)c1	none
O=C(NCCO)c1nc(C(=O)c2ccccc2)c2ccccc2n1	none (no result: Calb FLC)
Cc1noc(C)c1C(=O)NCCc1c(C)[nH]c2ccccc12	Mot1-301 SUMO 296
C[C@@H](c1ccccc1)N1C[C@@H](COCc2ccccc2)Oc2cc(N3CC[C@@H](N(C)C)C3)ccc2S1(=O)=O	none (no result: Mot1-301 SUMO, ATG4B inhibitor, Calb FLC)
CC(=O)NC12CC3CC(C1)CC(C(=O)Nc1ccc(C)c(S(=O)(=O)N4CCCCCC4)c1)(C3)C2	none (no result: Mot1-301 SUMO, Calb FLC)
COc1ccc(NC(=O)Nc2nc3c(s2)CCCC3)cc1	Calb FLC 80
COc1ccc(C2OCC(C)([N+](=O)[O-])CO2)cc1 (configuration not stated)	none (no result: Mot1-301 SUMO, Calb FLC)
Cc1ccc(S(=O)(=O)N(C)C[C@H]2OCc3cn(nn3)CCCC(=O)N([C@H](C)CO)C[C@@H]2C)cc1	none (no result: Mot1-301 SUMO, ATG4B inhibitor, Calb FLC)
CN(C(=O)c1cccc(NC(=O)Cc2ccc(NC(=O)C3CCN(S(=O)(=O)c4cccc([N+](=O)[O-])c4)CC3)cc2)c1)C1CCC1	none (no result: Mot1-301 SUMO, Calb FLC)
CCc1ccccc1NC(=S)N1CCCCCC1	Calb FLC 117

Source: PubChem BioAssay
